Test results: PubChem BioAssay
The source made the active and inactive calls. Unless noted, no rule for the calls is given here.

Key:
[1] = resazurin metabolic signal in HepG2 cells – cell-based, resazurin fluorescence, 24 h, PK04 Diversity Set, profiling panel (AID 1172); conditions: HepG2 viability, higher = more signal
[2] = budding yeast growth changes without added modifier – OD600, strain BY4716, 24 h, basal condition, primary screen (AID 1173); conditions: S. cerevisiae BY4716 growth, OD600, 24 h; higher = more signal, called active from +8 up or from −8 down
[3] = viability profiling in MM1S myeloma cells – cell-based, resazurin fluorescence, basal, 24 h, PK04 Diversity Set, profiling panel (AID 1174); conditions: higher = more signal, called active from +8 up or from −8 down;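 also: MM1S multiple myeloma cell line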
[4] = biological target: Dihydroorotate dehydrogenase (quinone), mitochondrial (Plasmodium falciparum (isolate 3D7)) (UniProt Q08210); experiment: inhibition of P. falciparum DHODH – biochemical, C-terminal His tag, absorbance 600 nm, primary screen (AID 1175); conditions: PfDHODH enzyme, DCIP absorbance 600 nm; higher = more signal, called active from +8 up or from −8 down;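 also: recombinant parasite enzyme with a five histidine tag at its C terminus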
Dihydroorotate dehydrogenase (quinone), mitochondrial (Plasmodium falciparum (isolate 3D7)), sequence (Q08210 whole entry, looked up): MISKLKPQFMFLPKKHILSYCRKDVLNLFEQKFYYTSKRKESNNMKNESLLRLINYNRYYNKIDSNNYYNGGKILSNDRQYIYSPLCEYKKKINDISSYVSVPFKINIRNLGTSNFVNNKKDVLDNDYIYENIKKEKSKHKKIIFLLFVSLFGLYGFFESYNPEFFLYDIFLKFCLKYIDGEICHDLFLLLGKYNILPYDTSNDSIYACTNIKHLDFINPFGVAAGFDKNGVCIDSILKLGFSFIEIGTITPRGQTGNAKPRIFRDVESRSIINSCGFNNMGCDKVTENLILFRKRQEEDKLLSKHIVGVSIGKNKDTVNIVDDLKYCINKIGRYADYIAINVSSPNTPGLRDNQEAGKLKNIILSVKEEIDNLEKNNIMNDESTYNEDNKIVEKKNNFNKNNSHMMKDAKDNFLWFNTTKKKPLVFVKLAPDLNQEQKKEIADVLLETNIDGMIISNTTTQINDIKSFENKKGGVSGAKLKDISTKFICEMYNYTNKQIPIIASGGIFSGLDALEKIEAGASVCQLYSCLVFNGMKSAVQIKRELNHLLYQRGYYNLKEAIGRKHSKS

[5] = inhibition of PAO1 biofilm formation – strain PAO1, LB-PBS medium, absorbance 600 nm, primary screen (AID 1176); conditions: P. aeruginosa PAO1 growth/biofilm, A600, 12 h; higher = more signal
[6] = growth modulation of vineyard yeast isolate – strain RM11-1a, OD600, basal, 24 h, primary screen (AID 1177);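 also: cultures grown under basal conditions with no added stressor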; conditions: S. cerevisiae RM11-1a growth, OD600, 24 h; higher = more signal, called active from +8 up or from −8 down
[7] = growth of efflux-deficient E. coli DRC39 – strain DRC39, OD650, 24 h, E. coli filamentation inducers, primary screen (AID 1178);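 also: growth measured as culture turbidity by optical density at 650 nm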; conditions: E. coli DRC39 acrAB, higher = more signal, called active from +8 up or from −8 down
[8] = growth of efflux-deficient E. coli DRC39 – strain DRC39, OD650, 48 h, E. coli filamentation inducers, primary screen (AID 1179);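 also: screen aims at cell division blockers that make cells filament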; conditions: E. coli DRC39 delta-acrAB growth, higher = more signal, called active from +8 up or from −8 down
[9] = viability profiling in RPMI8226 myeloma cells – cell-based, resazurin fluorescence, basal, 24 h, PK04 Diversity Set, profiling panel (AID 1180); conditions: higher = more signal;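 also: RPMI8826 multiple myeloma cell line at 5000 cells per well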
[10] = biological target: E3 ubiquitin-protein ligase XIAP (Homo sapiens) (UniProt P98170); experiment: small molecules binding XIAP protein – biophysical, small-molecule microarray, fluorescence 635 nm, primary screen (AID 1181); conditions: higher = more signal;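 also: score merges 667 nm emission and signal to noise over triplicate slides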
E3 ubiquitin-protein ligase XIAP (Homo sapiens), sequence (P98170 whole entry, looked up, the tested form may be a part): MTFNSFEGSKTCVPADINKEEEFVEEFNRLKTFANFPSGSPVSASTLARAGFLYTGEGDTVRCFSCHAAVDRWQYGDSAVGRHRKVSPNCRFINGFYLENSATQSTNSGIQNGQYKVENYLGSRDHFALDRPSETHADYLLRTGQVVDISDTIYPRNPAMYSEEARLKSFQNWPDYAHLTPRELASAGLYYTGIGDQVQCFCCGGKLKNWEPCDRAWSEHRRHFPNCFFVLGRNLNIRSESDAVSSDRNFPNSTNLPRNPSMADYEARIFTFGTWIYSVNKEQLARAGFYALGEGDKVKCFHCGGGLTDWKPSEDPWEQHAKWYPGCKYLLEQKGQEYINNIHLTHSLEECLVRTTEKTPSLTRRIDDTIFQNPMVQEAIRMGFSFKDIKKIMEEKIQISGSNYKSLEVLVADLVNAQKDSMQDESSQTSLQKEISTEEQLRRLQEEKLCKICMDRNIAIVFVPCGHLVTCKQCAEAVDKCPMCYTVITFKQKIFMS

[11] = system: XIP peptide (Xip251-270) binding; experiment: XIP fragment 251-270 binding compounds – biochemical, small-molecule microarray, fluorescence 635/667 nm, 0.1 µg/mL protein, primary screen (AID 1182); conditions: fluorescent protein binding, 635 nm, higher = more signal, called active from +8 up or from −8 down
[12] = system: XIP peptide (Xip251-270); experiment: compounds binding XIP fragment 251-270 – biochemical, small-molecule microarray, fluorescence 635/667 nm, 0.5 µg/mL protein, primary screen (AID 1183); conditions: fluorescence 635 nm, higher = more signal
[13] = blood-stage malaria parasite viability loss – strain 3D7, DAPI fluorescence, 100 nL, primary screen (AID 1184);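 also: parasites grown inside human red blood cells in medium with human serum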; conditions: P. falciparum 3D7 growth, 3 d, higher = more signal
[14] = biological target: Homeobox protein Hox-A13 (Mus musculus) (UniProt Q62424); experiment: disruptors of Hoxa13 oligonucleotide interaction – biochemical, fluorescence polarization, labeled oligonucleotide, primary screen (AID 1185); conditions: Hoxa13:DNA binding, 15 min, higher = more signal, called active from +8 up or from −8 down
Homeobox protein Hox-A13 (Mus musculus), sequence (Q62424 whole entry, looked up): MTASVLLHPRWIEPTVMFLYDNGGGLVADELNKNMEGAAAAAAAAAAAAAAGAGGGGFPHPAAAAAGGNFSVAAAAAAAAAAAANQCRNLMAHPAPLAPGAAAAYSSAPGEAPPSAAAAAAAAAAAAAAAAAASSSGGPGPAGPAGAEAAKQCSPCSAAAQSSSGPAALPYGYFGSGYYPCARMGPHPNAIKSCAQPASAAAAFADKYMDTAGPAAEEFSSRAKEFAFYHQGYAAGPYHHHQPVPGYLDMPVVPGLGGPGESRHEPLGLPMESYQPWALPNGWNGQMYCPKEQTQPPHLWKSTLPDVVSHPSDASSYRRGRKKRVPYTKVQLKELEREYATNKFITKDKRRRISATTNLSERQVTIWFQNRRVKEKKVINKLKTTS

[15] = blockers of DNA damage checkpoint Chk1 activation – imaging, HeLa, hydroxyurea, phospho-Chk1 antibody, percent positive cells, primary screen (AID 1186); conditions: hydroxyurea-induced phospho-Chk1 immunofluorescence imaging, higher = more signal
[16] = blockers of DNA damage checkpoint Chk1 activation – imaging, HeLa, hydroxyurea, phospho-Chk1 nuclear intensity, primary screen (AID 1187); conditions: hydroxyurea-induced phospho-Chk1 immunofluorescence imaging, higher = more signal

Row | SMILES | z-score [1] | z-score [2] | z-score [3] | composite z-score [4] | z-score [5] | z-score [6] | z-score [7] | z-score [8] | z-score [9] | composite z-score [10] | composite z-score [11] | composite z-score [12] | z-score [13] | z-score [14] | z-score [15] | z-score [16]
1 | O=C1O[C@@H](c2ccccc2)[C@@H](c2ccccc2)N2[C@@H](c3ccc(O)cc3)[C@]3(C(=O)Nc4ccc(C#CCCO)cc43)[C@@H](C(=O)O)[C@H]12 | 0.259 | -1.01 (inactive) | 0.519 (inactive) | -2.07 (inactive) | 0.201 (inactive) | -0.261 (inactive) | 0.151 (inactive) | 0.67 (inactive) | 0.545 | 0.511 | 0.665 (inactive) | 0.785 | -0.63 | -4.56 (inactive) | 0.0686 (inactive) | 0.632 (inactive)
2 | C=CCN1C(=O)[C@]2(COC(c3ccc(OCCCO)cc3)=N2)Cc2ccccc21 | 0.653 | -1.8 (inactive) | -0.99 (inactive) | -1.5 (inactive) | 0.286 (inactive) | -0.675 (inactive) | 0.695 (inactive) | 1.54 (inactive) | -0.126 | 0.0933 | 2.53 (inactive) | 0.797 | -2.19 | -4.31 (inactive) | -0.455 (inactive) | -0.398 (inactive)
3 | [N-]=[N+]=NCc1ccccc1C[C@]1(C(N)=O)N=C(c2ccc(OCCCO)cc2)O[C@H]1c1ccccc1N=[N+]=[N-] | 0.776 | 0.603 (inactive) | -1.2 (inactive) | 1.56 (inactive) | 1.54 (inactive) | 2.09 (inactive) | 0.616 (inactive) | 0.116 (inactive) | -1.24 | -0.0444 | 2.56 (inactive) | 0.664 | -2.06 | -4.7 (inactive) | -0.118 (inactive) | -0.0296 (inactive)
4 | O=C(NCCN1CCOCC1)[C@@H]1c2ccccc2C(=O)N(Cc2cc(F)cc(C(F)(F)F)c2)[C@H]1c1ccc(CO)cc1 | -0.375 | -0.191 (inactive) | 0.362 (inactive) | -0.517 (inactive) | -0.0807 (inactive) | -0.64 (inactive) | 0.552 (inactive) | -0.232 (inactive) | 0.419 | 0.0451 | 0.376 (inactive) | 0.372 | 0.0111 | -4.42 (inactive) | -0.189 (inactive) | -0.151 (inactive)
5 | CCCC[C@H]1C[C@@H]1[C@@H]1N(P(=O)(c2ccccc2)c2ccccc2)[C@](CO)(c2ccccc2)CC12CC2 | -0.544 | 0.402 (inactive) | -1.93 (inactive) | -0.152 (inactive) | 0.411 (inactive) | 1.14 (inactive) | 0.0779 (inactive) | -0.872 (inactive) | -6.02 | 0.247 | -0.131 (inactive) | 0.518 | 0.791 | -2.7 (inactive) | 0.335 (inactive) | 0.514 (inactive)
6 | [N-]=[N+]=NCc1ccccc1C[C@]1(C(=O)NCCN2CCOCC2)N=C(c2ccc(OCCCO)cc2)O[C@H]1c1ccccc1CN=[N+]=[N-] | 0.0176 | -2.56 (inactive) | 0.836 (inactive) | 1.31 (inactive) | 0.428 (inactive) | -1.95 (inactive) | 1.93 (inactive) | 0.844 (inactive) | 0.0688 | 0.0871 | 3.06 (inactive) | 0.578 | -2.67 | -2.59 (inactive) | -0.26 (inactive) | -0.787 (inactive)
7 | O=C1O[C@H](c2ccccc2)[C@H](c2ccccc2)N2[C@H]1[C@@H](C(=O)NC[C@H](O)c1ccccc1)[C@]1(C(=O)Nc3ccc(C#CC4(O)CCCCCC4)cc31)[C@H]2c1ccccc1OCCO | -2.48 | 1.6 (inactive) | -7.19 (inactive) | -0.147 (inactive) | 2.83 (inactive) | 3.43 (inactive) | 0.408 (inactive) | 0.283 (inactive) | -6.96 | 0.165 | -0.34 (inactive) | 0.814 | -2.04 | -2.77 (inactive) | -0.0899 (inactive) | -0.0113 (inactive)
8 | COC(=O)[C@@]1(Cc2ccc(F)cc2)[C@H]2c3cc(C(=O)N4CCCC4)n(Cc4ccc(Cl)c(C(F)(F)F)c4)c3C[C@H]2CN1C(=O)c1ccccc1 | -1.03 | 1.55 (inactive) | -2.02 (inactive) | 0.0979 (inactive) | 0.84 (inactive) | 0.78 (inactive) | -0.178 (inactive) | 0.272 (inactive) | -3.32 | 0.553 | 0.15 (inactive) | 0.625 | -1.45 | -2.22 (inactive) | 0.612 (inactive) | -0.126 (inactive)
9 | CC(C)NC(=O)[C@@H]1c2ccccc2C(=O)N(C2CCCCC2)[C@H]1c1ccc(CO)cc1 | -0.208 | -0.63 (inactive) | -0.569 (inactive) | -0.131 (inactive) | 0.36 (inactive) | 0.052 (inactive) | 0.126 (inactive) | -0.0549 (inactive) | -0.374 | 0.0124 | 0.457 (inactive) | 0.254 | -0.361 | -2.65 (inactive) | -0.0625 (inactive) | -0.237 (inactive)
